Experimental findings from PubChem BioAssay (NCI) are described below.

About 83,000 compounds went through this panel and 20% of them were active in at least one assay; those are over-represented in the sample as a whole.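 Growth was measured after 48 h exposure to one concentration of compound in 96-well plates. Values under 10 count as active.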 Calls of active or inactive are those of the source.

In this test the test system is PC-3 prostate. Kind of test: NCI-60 one-dose screen, 48 h (100 = growth as untreated, 0 = no growth, -100 = all killed). The conditions noted are these: 10 µM unless noted. The procedure:
Growth inhibition of the PC-3 human tumor cell line is measured as a screen for anti-cancer activity. Cells are grown in 96 well plates and exposed to the test compound for 48 hours. Compounds are tested at a single concentration, which is 10^-5 M for most compounds. The reported endpoint is percent growth (GI% or GIPRCNT), where numbers from 0 - 100% represent growth inhibition, and numbers from -100% - 0 represent cell death. For example, a value of 40 represents 60% growth inhibition. A value of 0 means no net growth occurred over the course of the experiment. A value of -40 indicates 40% of cells at the beginning of the experiment died by the end of the experiment. A value of -100 means all cells are dead at the end of the experiment.
NCI-60 Human Tumor Cell Lines Screen was performed using the standard one-dose NCI protocol, which is described in more detail at https://dtp.cancer.gov/discovery_development/nci-60/default.htm.
Compounds with GIPRCNT values below 10 were considered active. Activity score was based on GIPRCNT using the following formula: […]
Score is 0 for GIPRCNT values of 100 or above, 50 for GIPRCNT values of 0, and 100 for GIPRCNT values of -100.
Take `COc1ccc(-c2cc(-c3ccc(OC)c(OC)c3)nc(SCCCCCC(=O)NO)n2)cc1`: the growth was 64.5% (inactive). Next, `O=C(OCc1ccc2c(Cl)cc(Cl)c(O)c2n1)N1CCN(C(=O)c2cc3cc(F)ccc3[nH]2)CC1`: 15.8% (inactive); `ClC1=C(Cl)C(Cl)=C(Cl)C1=Cc1ccccc1`: -10.3% (active); `COc1ccc(-c2cc(-c3ccccc3)nc(NCCNc3ccnc4cc(Cl)ccc34)n2)cc1`: -81.8% (active).

Consider `CC1Cc2c(Cl)ncnc2N(C)c2ccc(O)cc21` (stereo not given), for which the growth is 31.4% (inactive). Turning to `COc1ccc(C(=O)c2nccc3cc(OC)c(OC)cc23)cc1OC`, the growth is 95.9% (inactive). Next, `CCOC(=O)c1cnc2ccc(Br)cc2c1Nc1cccc(S(N)(=O)=O)c1`: 94.5% (inactive); `COc1cc(NCc2ccccc2O)c2ncccc2c1`: 83.6% (inactive); `COc1ccc2c(c1)C(C)Cc1c(Cl)nc(C)nc1N2C` (stereo not given): 14.8% (inactive). The figure for `CCCCNC(=O)NS(=O)(=O)Cc1ccccc1` is 102% (inactive). The figure for `Nc1cccc2c1C(=O)c1cccc(NC(=O)c3ccccc3)c1C2=O` is 32.5% (inactive); for `O=C(O)c1cn(C2CC2)c2cc(N3CCN(Cc4cc(Cl)ccc4O)CC3)c(F)cc2c1=O` it is 54.7% (inactive). On to `O=C(Nc1cccc(F)c1)c1cc(=O)[nH]c2cc(Br)ccc12`, for which the growth was 43.8% (inactive). Turning to `O=C1/C(=C/c2ccc(OCc3ccccc3)cc2)Oc2cc(OCCN3CCCCC3)ccc21`, the growth was 74.9% (inactive). `Cc1ccccc1-n1nnc(C(=O)Nc2nc3ccc(F)cc3s2)c1C`: the growth is 47.5% (inactive). Next, `c1ccc2c(c1)CN(CCCN1CCOCC1)C2`: 96.4% (inactive). The figure for `CCCc1cc2cc(-n3nc(C)c4c3CC(C)(C)CC4=O)cc(NC3CCSCC3)c2c(=O)[nH]1` is 55.2% (inactive); for `COc1cc2c(c(OC)c1)C1c3cc(OC)ccc3NC(=O)N1CC2` (stereo not given) it is 77.7% (inactive). The figure for `CN(C)CCCNc1nc(-c2cccc(C(Cl)(Cl)Cl)c2)nc(C(Cl)(Cl)Cl)n1` is 98.4% (inactive); for `CC1=C/C(=C(\c2cc(C)c(O)c(C(=O)O)c2)c2c(Cl)cccc2Cl)C=C(C(=O)O)C1=O` it is 89% (inactive). On to `O=C(N=c1n(-c2ccccc2)nc2n1CCN2C1=NCCN1C(=O)c1ccc(Cl)cc1)c1ccc(Cl)cc1`, for which the growth is 47.5% (inactive). As to `CCn1cc(-c2[nH]c(=S)ncc2-c2ccc(Cl)cc2)c(-c2ccc(Br)cc2)n1`, the growth was 64.3% (inactive). Next, `CCC(C)[C@H](NC(=O)NC(=O)NC(=O)CI)C(=O)OC` (stereo not given in full): 93.3% (inactive); `COc1ccc2nc3cc(Cl)ccc3c(Nc3ccc(O)c(CN4CCCC4)c3)c2c1`: 24.2% (inactive); `CC1(C(=O)O)CCC(N)(C(=O)O)C1(C)C` (stereo not given): 88.8% (inactive). Next, `N#Cc1c(Cl)nc(SCC2CO2)nc1-c1ccccc1` (stereo not given): 110% (inactive). In the case of `Clc1ccccc1/C=N\Nc1ccccn1`, the growth was 104% (inactive).

`Cc1cc(NN=C(c2ccc(O)cc2)c2ccc(O)cc2)c([N+](=O)[O-])cc1[N+](=O)[O-]`: the growth is 38.4% (inactive). Next, `COc1ccc(C(=O)CCC(=O)O)cc1`: 92.5% (inactive); `O=C(NCCCNC(=O)OCc1ccc2cccc(O)c2n1)OCc1ccc2cccc(O)c2n1`: 56.6% (inactive); `CC1(C)CC[C@]2(C(N)=O)CC[C@]3(C)C(=CC[C@@H]4[C@@]5(C)C/C(=C/c6ccncc6)C(=O)C(C)(C)[C@@H]5CC[C@]43C)[C@@H]2C1`: -33.5% [100 µM] (active). The figure for `c1coc2occoc=2o1` is 96.8% (inactive); for `COC(=O)[C@@H](NC(=O)NC(=O)NC(=O)CI)C(C)C` it is 85.5% (inactive); for `CCCCC(CCCCCC(CCCC)C1NC(C)Cc2cc(OC)c(OC)cc21)C1NC(C)Cc2cc(OC)c(OC)cc21` (stereo not given) it is -60.8% (active). For the compound `COc1ccc(N(c2nc(-c3ccc([N+](=O)[O-])cc3)cs2)C(C)C)cc1`, the growth is 84% (inactive). The figure for `O=C(Oc1ccc(Cl)cc1[N+](=O)[O-])Oc1ccc(Cl)cc1[N+](=O)[O-]` is 88.5% (inactive); for `O=C1CN(Cc2ccc(C(=O)NO)cc2)C(=O)[C@@H](Cc2ccccc2)N1` it is 97.9% (inactive); for `COc1ccc(-c2nc3ccccn3c2/C=C/C(=O)c2cc(OC)c(OC)c(OC)c2)cc1OC` it is 26.1% (inactive). As for `CCNc1cc2c(cc1Br)-c1ccccc1C2=O`, the growth was 81.4% (inactive). The figure for `CC1Cc2c(Cl)ncnc2N(C)c2ccc(Cl)cc21` (stereo not given) is 13.9% (inactive).
